Measured values reported in the supplement of paper PMC7261846.
Structures can show the parent of a compound that is named as a salt. ± gives the uncertainty stated by the source.

System: Candida albicans SNY425 biofilm
Test: biofilm OD600 with compound plus antifungal (OD600 (absorbance)); higher = more biofilm remaining
[1] = assay detail: disruption of 24-h mature biofilm (compound + antifungal for a second 24 h)
[2] = assay detail: sustained inhibition (compound + antifungal during 90-min adherence and 24-h growth)

Compound	biofilm OD600 [1]	biofilm OD600 [2]
COC(=O)C[C@H](NC(=O)[C@H](C)NC(=O)[C@@H](NC(=O)OCc1ccccc1)C(C)C)C(=O)CF + CC[C@H](C)C[C@H](C)CCCCCCCCC(=O)N[C@H]1C[C@@H](O)[C@@H](NCCN)NC(=O)[C@@H]2[C@@H](O)CCN2C(=O)[C@H]([C@H](O)CCN)NC(=O)[C@H]([C@H](O)[C@@H](O)c2ccc(O)cc2)NC(=O)[C@@H]2C[C@@H](O)CN2C(=O)[C@H]([C@@H](C)O)NC1=O [caspofungin] (first compound 12.5 µM)	0.296 ± 0.011	0.177 ± 0.0034
Cc1c(O)cccc1C(=O)N[C@@H](CSc1ccccc1)[C@H](O)CN1C[C@H]2CCCC[C@H]2C[C@H]1C(=O)NC(C)(C)C [nelfinavir] + CC[C@H](C)C[C@H](C)CCCCCCCCC(=O)N[C@H]1C[C@@H](O)[C@@H](NCCN)NC(=O)[C@@H]2[C@@H](O)CCN2C(=O)[C@H]([C@H](O)CCN)NC(=O)[C@H]([C@H](O)[C@@H](O)c2ccc(O)cc2)NC(=O)[C@@H]2C[C@@H](O)CN2C(=O)[C@H]([C@@H](C)O)NC1=O [caspofungin] (first compound 12.5 µM)	0.17 ± 0.0053	0.127 ± 0.019
Cc1ccc(S(=O)(=O)N[C@@H](Cc2ccccc2)C(=O)CCl)cc1 + C[C@@H]1[C@H](O)[C@@H](C)/C=C/C=C/C=C/C=C/C=C/C=C/C=C/[C@H](O[C@@H]2O[C@H](C)[C@@H](O)[C@H](N)[C@@H]2O)C[C@@H]2O[C@](O)(C[C@@H](O)C[C@@H](O)[C@H](O)CC[C@@H](O)C[C@@H](O)CC(=O)O[C@H]1C)C[C@H](O)[C@H]2C(=O)O [amphotericin B] (first compound 4 µM)	0.25 ± 0.011	0.158 ± 0.0081
CCCCCCCCCC(=O)N[C@@H](CCCN=C(N)N)C(=O)N[C@H](C(=O)N[C@@H](CCCCN)C(=O)N[C@@H](CCCN=C(N)N)C(=O)CCl)C(C)C + OC(Cn1cncn1)(Cn1cncn1)c1ccc(F)cc1F [fluconazole] (first compound 4 µM)	0.267 ± 0.0072	0.108 ± 0.005
CC[C@H](C)[C@H](N)C(=O)N1CCSC1 [P32/98 hemifumarate salt] + CC[C@H](C)C[C@H](C)CCCCCCCCC(=O)N[C@H]1C[C@@H](O)[C@@H](NCCN)NC(=O)[C@@H]2[C@@H](O)CCN2C(=O)[C@H]([C@H](O)CCN)NC(=O)[C@H]([C@H](O)[C@@H](O)c2ccc(O)cc2)NC(=O)[C@@H]2C[C@@H](O)CN2C(=O)[C@H]([C@@H](C)O)NC1=O [caspofungin] (first compound 12.5 µM)	0.254 ± 0.0085	0.171 ± 0.0047
O=C(NCCCCN1CCOCC1)c1cc2ccccc2o1 + OC(Cn1cncn1)(Cn1cncn1)c1ccc(F)cc1F [fluconazole] (first compound 12.5 µM)	0.258 ± 0.0098	0.158 ± 0.008
NC(=O)c1cccc(-c2cccc(OC(=O)NC3CCCCC3)c2)c1 + C[C@@H]1[C@H](O)[C@@H](C)/C=C/C=C/C=C/C=C/C=C/C=C/C=C/[C@H](O[C@@H]2O[C@H](C)[C@@H](O)[C@H](N)[C@@H]2O)C[C@@H]2O[C@](O)(C[C@@H](O)C[C@@H](O)[C@H](O)CC[C@@H](O)C[C@@H](O)CC(=O)O[C@H]1C)C[C@H](O)[C@H]2C(=O)O [amphotericin B] (first compound 12.5 µM)	0.295 ± 0.0047	0.178 ± 0.0061
CCCCCCCCCC(=O)N[C@@H](CCCN=C(N)N)C(=O)N[C@H](C(=O)N[C@@H](CCCCN)C(=O)N[C@@H](CCCN=C(N)N)C(=O)CCl)C(C)C + C[C@@H]1[C@H](O)[C@@H](C)/C=C/C=C/C=C/C=C/C=C/C=C/C=C/[C@H](O[C@@H]2O[C@H](C)[C@@H](O)[C@H](N)[C@@H]2O)C[C@@H]2O[C@](O)(C[C@@H](O)C[C@@H](O)[C@H](O)CC[C@@H](O)C[C@@H](O)CC(=O)O[C@H]1C)C[C@H](O)[C@H]2C(=O)O [amphotericin B] (first compound 4 µM)	0.261 ± 0.0041	0.188 ± 0.0044
O=C(O)CNC(=O)C(CS)Cc1ccccc1 (racemic) [DL-Thiorphan] + C[C@@H]1[C@H](O)[C@@H](C)/C=C/C=C/C=C/C=C/C=C/C=C/C=C/[C@H](O[C@@H]2O[C@H](C)[C@@H](O)[C@H](N)[C@@H]2O)C[C@@H]2O[C@](O)(C[C@@H](O)C[C@@H](O)[C@H](O)CC[C@@H](O)C[C@@H](O)CC(=O)O[C@H]1C)C[C@H](O)[C@H]2C(=O)O [amphotericin B] (first compound 12.5 µM)	0.264 ± 0.0083	0.164 ± 0.012
Cc1ccc(S(=O)(=O)N[C@@H](Cc2ccccc2)C(=O)CCl)cc1 + CC[C@H](C)C[C@H](C)CCCCCCCCC(=O)N[C@H]1C[C@@H](O)[C@@H](NCCN)NC(=O)[C@@H]2[C@@H](O)CCN2C(=O)[C@H]([C@H](O)CCN)NC(=O)[C@H]([C@H](O)[C@@H](O)c2ccc(O)cc2)NC(=O)[C@@H]2C[C@@H](O)CN2C(=O)[C@H]([C@@H](C)O)NC1=O [caspofungin] (first compound 4 µM)	0.251 ± 0.011	0.152 ± 0.013
O=C[C@@H]1CCCN1C(=O)[C@@H]1CCCN1C(=O)OCc1ccccc1 [Z-Prolyl-prolinal] + OC(Cn1cncn1)(Cn1cncn1)c1ccc(F)cc1F [fluconazole] (first compound 12.5 µM)	0.247 ± 0.013	0.0978 ± 0.0091
CC(C)C[C@@H](C=O)NC(=O)[C@H](CC(C)C)NC(=O)[C@H](CC(C)C)NC(=O)OCc1ccccc1 + CC[C@H](C)C[C@H](C)CCCCCCCCC(=O)N[C@H]1C[C@@H](O)[C@@H](NCCN)NC(=O)[C@@H]2[C@@H](O)CCN2C(=O)[C@H]([C@H](O)CCN)NC(=O)[C@H]([C@H](O)[C@@H](O)c2ccc(O)cc2)NC(=O)[C@@H]2C[C@@H](O)CN2C(=O)[C@H]([C@@H](C)O)NC1=O [caspofungin] (first compound 12.5 µM)	0.281 ± 0.0049	0.193 ± 0.0098
Nc1ccc(CC(CC(=O)O)C(=O)O)cc1 [4-Amino-D, L-benzylsuccinic acid] + C[C@@H]1[C@H](O)[C@@H](C)/C=C/C=C/C=C/C=C/C=C/C=C/C=C/[C@H](O[C@@H]2O[C@H](C)[C@@H](O)[C@H](N)[C@@H]2O)C[C@@H]2O[C@](O)(C[C@@H](O)C[C@@H](O)[C@H](O)CC[C@@H](O)C[C@@H](O)CC(=O)O[C@H]1C)C[C@H](O)[C@H]2C(=O)O [amphotericin B] (first compound 12.5 µM)	0.293 ± 0.0096	0.185 ± 0.0047
CC(C)CN(C[C@@H](O)[C@H](Cc1ccccc1)NC(=O)O[C@H]1CCOC1)S(=O)(=O)c1ccc(N)cc1 [amprenavir] + CC[C@H](C)C[C@H](C)CCCCCCCCC(=O)N[C@H]1C[C@@H](O)[C@@H](NCCN)NC(=O)[C@@H]2[C@@H](O)CCN2C(=O)[C@H]([C@H](O)CCN)NC(=O)[C@H]([C@H](O)[C@@H](O)c2ccc(O)cc2)NC(=O)[C@@H]2C[C@@H](O)CN2C(=O)[C@H]([C@@H](C)O)NC1=O [caspofungin] (first compound 12.5 µM)	0.271 ± 0.014	0.201 ± 0.013
CCN1C(=O)C=CC1=O [N-Ethylmaleimide] + C[C@@H]1[C@H](O)[C@@H](C)/C=C/C=C/C=C/C=C/C=C/C=C/C=C/[C@H](O[C@@H]2O[C@H](C)[C@@H](O)[C@H](N)[C@@H]2O)C[C@@H]2O[C@](O)(C[C@@H](O)C[C@@H](O)[C@H](O)CC[C@@H](O)C[C@@H](O)CC(=O)O[C@H]1C)C[C@H](O)[C@H]2C(=O)O [amphotericin B] (first compound 4 µM)	0.304 ± 0.0086	0.189 ± 0.0049
CCCCC[C@H](CC(=O)NO)C(=O)N[C@H](C(=O)N1CCC[C@H]1CO)C(C)C [Actinonin] + OC(Cn1cncn1)(Cn1cncn1)c1ccc(F)cc1F [fluconazole] (first compound 12.5 µM)	0.267 ± 0.0099	0.145 ± 0.0085
O=c1oc(Cl)c(Cl)c2ccccc12 [3,4-Dichloroisocoumarin] + OC(Cn1cncn1)(Cn1cncn1)c1ccc(F)cc1F [fluconazole] (first compound 12.5 µM)	0.237 ± 0.011	0.154 ± 0.014
COC(=O)N[C@H](C(=O)N[C@@H](Cc1ccccc1)[C@@H](O)CN(Cc1ccc(-c2ccccn2)cc1)NC(=O)[C@@H](NC(=O)OC)C(C)(C)C)C(C)(C)C [atazanavir] + OC(Cn1cncn1)(Cn1cncn1)c1ccc(F)cc1F [fluconazole] (first compound 12.5 µM)	0.267 ± 0.012	0.173 ± 0.0039
CC(C)(C)NC(=O)[C@@H]1CN(Cc2cccnc2)CCN1C[C@@H](O)C[C@@H](Cc1ccccc1)C(=O)N[C@H]1c2ccccc2C[C@H]1O [indinavir] + CC[C@H](C)C[C@H](C)CCCCCCCCC(=O)N[C@H]1C[C@@H](O)[C@@H](NCCN)NC(=O)[C@@H]2[C@@H](O)CCN2C(=O)[C@H]([C@H](O)CCN)NC(=O)[C@H]([C@H](O)[C@@H](O)c2ccc(O)cc2)NC(=O)[C@@H]2C[C@@H](O)CN2C(=O)[C@H]([C@@H](C)O)NC1=O [caspofungin] (first compound 12.5 µM)	0.227 ± 0.0078	0.207 ± 0.011
O=C(NCCCCN1CCOCC1)c1cc2ccccc2o1 + CC[C@H](C)C[C@H](C)CCCCCCCCC(=O)N[C@H]1C[C@@H](O)[C@@H](NCCN)NC(=O)[C@@H]2[C@@H](O)CCN2C(=O)[C@H]([C@H](O)CCN)NC(=O)[C@H]([C@H](O)[C@@H](O)c2ccc(O)cc2)NC(=O)[C@@H]2C[C@@H](O)CN2C(=O)[C@H]([C@@H](C)O)NC1=O [caspofungin] (first compound 12.5 µM)	0.251 ± 0.014	0.202 ± 0.01
